# From PubChem BioAssay
# Rows were chosen to be rich in hits. Some 2.3% of all compounds tested hit in one or more screens of this group.
# Tau FP inhib: inhibitors of human tau fibril formation; K18 P301L tau heparin fibrillization, Alexa594 FP, 6 h; Potency, µM (highest dose often 57.7 µM), for inactives: top-dose activity, negative = inhibition, hits mostly inhibitors; hit rate 0.39% among 280,000; also: potency is read from the fitted curve at half-maximal effect; nearly all actives have a fitted effect of over 55% in size
#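 Human tau K18 […] P301L fragment, 15 uM unlabeled plus 0.24 uM Alexa 594-labeled tau (final), with compound and 20 uM heparin in 100 mM sodium acetate pH 7; 6 hr at 37 C, then Alexa 594 FP read.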
# USP1 inh: inhibitors of human USP1/UAF1 deubiquitinase; O94782; recombinant USP1/UAF1, Ub-Rhodamine cleavage fluorescence; Potency, µM (titrated, usually from 57.1 µM), for the others: at the top dose activity change, negative = inhibition, usual class: inhibitors; hit rate 0.23% among 390,000; also: potency is read from the fitted curve at half-maximal effect; nearly all actives have a fitted effect of over 60% in size
# Target sequence (O94782 whole entry, looked up): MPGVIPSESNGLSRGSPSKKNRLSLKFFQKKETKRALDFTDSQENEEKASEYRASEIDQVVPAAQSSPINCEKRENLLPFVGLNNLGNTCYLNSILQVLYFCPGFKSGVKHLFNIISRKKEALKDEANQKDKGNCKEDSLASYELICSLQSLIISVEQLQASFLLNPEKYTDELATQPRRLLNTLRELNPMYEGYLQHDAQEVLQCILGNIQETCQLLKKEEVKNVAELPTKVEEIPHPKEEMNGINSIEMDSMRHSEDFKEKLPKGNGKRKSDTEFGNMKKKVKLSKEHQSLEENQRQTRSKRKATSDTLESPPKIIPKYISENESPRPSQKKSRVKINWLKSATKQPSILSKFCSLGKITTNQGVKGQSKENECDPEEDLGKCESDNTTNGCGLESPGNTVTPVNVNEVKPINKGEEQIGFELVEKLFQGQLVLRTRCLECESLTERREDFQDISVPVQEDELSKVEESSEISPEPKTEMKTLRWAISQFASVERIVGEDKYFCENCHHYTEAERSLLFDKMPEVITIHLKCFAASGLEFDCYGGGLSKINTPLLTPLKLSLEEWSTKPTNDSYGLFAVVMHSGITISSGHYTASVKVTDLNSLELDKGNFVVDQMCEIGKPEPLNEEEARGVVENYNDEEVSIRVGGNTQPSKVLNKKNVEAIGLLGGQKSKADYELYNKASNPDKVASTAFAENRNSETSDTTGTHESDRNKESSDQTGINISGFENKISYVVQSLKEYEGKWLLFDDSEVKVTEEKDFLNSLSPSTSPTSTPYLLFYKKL
#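 High-throughput fluorogenic screen: 1nM USP1/UAF1 complex, Ub-Rho substrate 150nM final, 50mM HEPES pH 7.8 with 0.5mM EDTA, 0.1 mg/ml BSA, 1mM TCEP and 0.01% Tween-20.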
# Tau fluor counter: counter-screen for tau fibril formation inhibitors. tau K18 P301L Alexa594 fluorescence, heparin fibrillization. Potency, µM (series often up to 57.7 µM), without a hit: at the top dose activity change, negative = decrease. hit rate 0.93% among 280,000; also: potency is read from the fitted curve at half-maximal effect; nearly all actives have a fitted effect of over 55% in size
#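 Human tau K18 P301L (15 uM unlabeled, 0.24 uM Alexa 594-labeled) in 100 mM sodium acetate pH 7 with 20 uM heparin, 6 hr at 37 C. ThT 30 uM added, 1 hr ambient; Alexa 594 FP and total fluorescence read at 555/632 nm.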
# Tau fibril ThT: inhibitors of human tau fibril formation, thioflavin T binding. hit rate 2.1% among 270,000. Potency, µM (titrated, usually from 57.4 µM), inactives show at the highest dose activity, negative = inhibition, hits mostly inhibitors. P10636. recombinant tau K18 P301L, heparin-induced fibrillization, ThT fluorescence; also: potency is read from the fitted curve at half-maximal effect; nearly all actives have a fitted effect of over 55% in size
#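 ThT emission at 510 nm, taken 1 hr after adding 30 uM dye, quantifies aggregates formed when 20 uM heparin acts on human tau K18 P301L for 6 hr at 37 C.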
# FBPA coupling cs: counter-screen for Giardia aldolase inhibitors: coupling enzyme system; hit rate 0.67% among 290,000; coupling enzyme system counterscreen, AmpLite Red fluorescence; activity change, negative = inhibition, % at 58.2 µM, hits read low; AID 2472; in the data active = activity change below about -30%
#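 Fluorescence at 525 nm excitation and 598 nm emission measured inhibition of the coupled detection system without aldolase. Compounds (at 57.5 uM final) were preincubated 10 min at room temperature with coupling enzyme reagent before a 20 min substrate/AmpLite Red step.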
# Numbers without * were called inactive; u = inconclusive; x = no result shown; [ ] = dose if it differs, or a comment. Unless noted, calls follow the shape of the dose curve; as a rule, active = well fitted curve in the direction sought with a large enough effect; inconclusive = small, poorly fitted or top-dose-only effect, or another doubt; inactive = no such curve, though single readings can be large; an effect the other way counts as inactive or inconclusive. % is scaled to controls: 0 for no effect and ±100 for the full control effect.
SMILES,Tau FP inhib,USP1 inh,Tau fluor counter,Tau fibril ThT,FBPA coupling cs
Cc1ccc(Nc2nn3c(=O)c4cc5c(cc4nc3s2)OCO5)cc1Cl,-11%,4%,-21%,u,x
CCOC(=O)c1c(C)oc2c1c(C(c1cccnc1)N1CCN(C)CC1)c(O)c1ccccc12 (configuration not stated),11%,x,-27%,u,-13
COc1ccccc1NCC(=O)N/N=C/C=C/c1ccccc1,4%,-25%,u,14µM*,-5
Cc1ccc2[nH]c3c(N4CCN(Cc5ccc6c(c5)OCO6)CC4)ncnc3c2c1,u,x,-24%,u,1
S=C(NCCc1ccccc1)Nc1cccc2cnccc12,-11%,-24%,-13%,u,-36*
COc1cc(/C=C2/C(=O)NN(c3cccc(C)c3)C2=O)cc([N+](=O)[O-])c1O,0%,u,-18%,14µM*,-1
Cc1ccc(NC(=O)N2CCN(c3ncccc3C(F)(F)F)CC2)cc1,3%,-3%,0%,-6%,-1
COc1cc(O)c2c(c1)OC(C)(C)CC2=O,-5%,-7%,-4%,4%,0
CCCc1nnc(NC(=O)c2nc(S(=O)(=O)Cc3cccc(C)c3)ncc2Cl)s1,x,-24%,x,x,x
O=C(Nc1nnc(COc2ccc(F)cc2)s1)Nc1ccccc1F,-17%,-4%,-25%,x,0
COc1ccc(C(=O)N/N=C/c2sc3ccccc3c2O)cc1,0%,u,u,1.8µM*,2
CCCCNC(=O)CCn1c(=O)c2ccccc2n(Cc2cccc(Cl)c2)c1=O,1%,-13%,1%,7%,x
Cc1cccc(C)c1NC(=O)Cn1c(=O)n(Cc2ccccc2Cl)c(=O)c2cccnc21,-12%,-22%,8%,12%,x
Oc1ccc2ccccc2c1CNc1cnc2ccccc2c1,-3%,-8%,u,u,-46*
O=C(C1=C[C@@H]2[C@H]3C(=O)N(c4ccc(Cl)cc4)C(=O)[C@H]3[C@@H](C(=O)c3ccc(Cl)cc3)N2C=C1)c1ccccc1,-19%,1%,u,14µM*,-1
CCOC(=O)c1c(C)oc2c1c1c(c3ccccc32)OCN(Cc2cccnc2)C1,u,-24%,u,18µM*,-57*
N#Cc1c(NC(=O)CCC(=O)O)sc2c1CCCCC2,u,-18%,-13%,20µM*,-22
NC(=S)c1ccc[n+]([C@@H]2O[C@@H](COP(=O)([O-])OP(=O)(O)OC[C@H]3O[C@@H](n4cnc5c(N)ncnc54)[C@H](OP(=O)(O)O)[C@H]3O)C(O)C2O)c1 (some centres not stated),1%,x,1%,8%,x
Cc1cc(Br)cc2c(C(=O)OCC(=O)c3ccccc3)cc(-c3ccccc3)nc12,-13%,-30%,0%,1%,x
Cc1ccc(NC(=S)Nc2cccnc2)c(S(=O)(=O)N2CCCCC2)c1,32µM*,-21%,u,11%,0
CC[C@@H](c1ccccc1)n1c(=O)n2n(c1=O)[C@H]1[C@H](O)[C@H]3O[C@@H]3/C(=N/OCc3ccccc3)[C@@H]1CC2,-8%[11.6 µM],x,-4%[11.6 µM],-6%[11.5 µM],3
N#C/C(=C\c1ccc(N2CCCCC2)o1)C(N)=O,9%,u,0%,u,0
C/C(=N\Nc1cc(-c2ccccc2)nc(-c2ccc(Br)cc2)n1)c1cccc(N)c1,x,-8%,x,x,x
COc1ccc(N2CSC3=C(C#N)C(c4cccc(OC)c4OC)CC(=O)N3C2)cc1 (configuration not stated),u,-18%,-25%,18µM*,-29
COc1ccc(OC)c(NC(=O)c2nnn(CC(=O)Nc3ccc(C(C)C)cc3)c2N)c1,-13%,13%,14µM*[quencher],u,x
SMILES,Tau FP inhib,USP1 inh,Tau fluor counter,Tau fibril ThT,FBPA coupling cs
CCOc1ccc(C(=O)Nc2ccc3nc(Nc4cccc(C(F)(F)F)c4)cc(C)c3c2)cc1OCC,-8%,-28%,3.5µM*[quencher],u,x
Cc1cccn2c(=O)c3cc(C(=O)NCCc4ccccc4)c(=N)n(CCCn4ccnc4)c3nc12,25µM*,-10%,11µM*[quencher],11µM*,7
Oc1c(Br)cc(Br)cc1C=NCc1ccccc1,-8%,u,-12%,u,-4
c1cc2c3c(cccc3c1)NC1(CCC3(CC1)Nc1cccc4cccc(c14)N3)N2,-11%,-20%,13µM*[quencher],16µM*,-12
CN1C(=O)/C(=C/c2coc3ccc(O)cc3c2=O)SC1=S,-2%,2%,-18%,u,3
Cc1cc(O)c(/C=N/Nc2ccc(F)cc2)c(=O)o1,-6%,-10%,-10%,-17%,2
CCOC(=O)C(CC)Sc1c(CC)cnc2c1c(=O)n(C)c(=O)n2C (configuration not stated),-15%,-18%,-10%,-4%,x
Cc1ccc(Nc2nc(-c3c(C)nc4ccccn34)cs2)cc1,u,-12%,10µM*[quencher],11µM*,0
Cc1ccc(NC(=O)CN2C(=O)S/C(=C/c3ccc(O)c([N+](=O)[O-])c3)C2=O)cc1C,u,-12%,u,7.9µM*,7
CCc1cc(-c2[nH]ncc2-c2nc3ccccc3n2C)c(O)cc1O,3%,0%,u,u,-16
COc1ccc2c(c1)-c1nc(/N=C/c3ccccc3O)sc1CC2,u,-18%,u,32µM*,-17
CCN(CC)c1ccc(C(=O)N/N=C(\C)c2ccc(O)cc2)cc1,1%,-17%,-15%,u,2
CCN(CC)c1ccc(N=Nc2ncn[nH]2)cc1,0%,u,-6%,13µM*,-9
CSc1ccc(CCNC(=O)CCn2c(=O)c3cccn3c3ccc(F)cc32)cc1,-4%,6%,5%,7%,x
O=C(Cn1cc(S(=O)(=O)Cc2ccc(F)cc2)c2ccccc21)NCc1ccccc1,-9%,-17%,-19%,4%,x
Cc1cc([N+](=O)[O-])ccc1N=Nc1c(N)[nH]n(-c2ccccc2)c1=O,u,-20%,u,16µM*,0
COc1cccc2sc(NN)nc12,u,-6%,28µM*[quencher],u,-5
COc1ccc(C(=O)Nc2ccc(NC(=O)c3cccs3)cc2)cc1OC,-1%,25µM*,-19%,u,x
Cc1cccc(NC(=O)c2sc3nc4c(cc3c2N)CN(Cc2ccccc2)CC4)c1,0%,-5%,-22%,-16%,x
Cc1oc(-c2ccc(C(=O)Nc3cccc(C(F)(F)F)c3)cc2)nc1CSc1ccccc1,14µM*,-36%,u,6%,x
O=c1c(O)c(-c2cccs2)oc2ccccc12,8%,u,-6%,-18%,-1
Nc1c(C(=O)NCC2CCCO2)sc2nc3c(c(-c4ccco4)c12)CC/C3=C\c1ccco1 (configuration not stated),u,28µM*,u,16µM*,-16
Oc1ccc(N=Nc2ccc3c(c2)OCO3)c2ccccc12,u,x,-20%,0.89µM*,-3
O=C1c2ccc([N+](=O)[O-])cc2NC(c2ccco2)N1/N=C/c1ccco1 (configuration not stated),10%,-19%,u,13µM*,-25
